A number with no mark means an inactive call. Records with an inconclusive call do not appear. Activity calls are given as the source filed them. Calls follow the shape of the dose curve; as a rule, active = well fitted curve in the direction sought with a large enough effect in the repeat runs; inconclusive = weak or mixed curves; inactive = no such curve, though single readings can be large; an effect the other way counts as inactive or inconclusive.

Assay [1] is described as follows: Human pregnane X receptor (PXR) small molecule agonists, qHTS cell viability counter screen (AID 1346977). Also: nearly all actives have a fitted effect of over 50% in size. The method, boiled down: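 PXR-Luc HepG2 cells (2,000/well, 5% charcoal-stripped FBS) preincubated 5 hr, then exposed to compounds 24 hr at 37 C. Viability read in the same wells by CellTiter-Fluor fluorescence, reagent added at 23 hr, 1 hr incubation.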
Assay [2] is described as follows: Caspase-3/7 induction in HepG2 cells by small molecules, qHTS assay (AID 1346978). Also: nearly all actives have a fitted effect of over 15% in size. The method, boiled down:
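Wild-type HepG2 cells, 2,000/well, settled 5 hr at 37 C and 5% CO2, then compound-treated for 17 hr; caspase-3/7 activity read by luminescent Caspase-Glo 3/7 after 30 min at room temperature.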
Background: Quantitative high-throughput screening tests each substance at several concentrations.

A short description of assay [3]: Caspase-3/7 induction in CHO-K1 cells by small molecules, qHTS cell viability counter screen (AID 1346979). Also: nearly all actives have a fitted effect of over 35% in size. Also: potency is read from the fitted curve at half-maximal effect. The method, boiled down:
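Wild-type CHO-K1 cells (1,500/well) treated with compound after 5 h plating; after 16 h at 37C, viability read as CellTiter-Fluor fluorescence following 1 h reagent incubation, in the same wells as the caspase read.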

The nature of assay [4]: Caspase-3/7 induction in CHO-K1 cells by small molecules, qHTS assay (AID 1346980). Also: nearly all actives have a fitted effect of over 15% in size. The essentials: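 Wild-type CHO-K1 cells exposed to compounds for 17hr at 37 C, 5% CO2. Caspase-3/7 activity then measured by Caspase-Glo 3/7 luminescence after 30min at room temperature.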
A short description of assay [5]: Caspase-3/7 induction in HepG2 cells by small molecules, qHTS cell viability counter screen (AID 1346981). Also: series mostly up to about 92 µM; nearly all actives have a fitted effect of over 30% in size. The method, boiled down:
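Treatment of HepG2 cells with DMSO-delivered compounds ran 16 hr at 37 C following a 5-hr pre-incubation of 2,000 cells/well. CellTiter-Fluor fluorescence, read after 1 hr, served as the viability measure in a qHTS format.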

The target in assay [6] is Nuclear receptor subfamily 1 group I member 2 (Homo sapiens) (UniProt O75469). Put plainly: Human pregnane X receptor (PXR) small molecule agonists, qHTS assay (AID 1346982). Also: nearly all actives have a fitted effect of over 35% in size. Also: potency is read from the fitted curve at half-maximal effect. The essentials:
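Stable HepG2 line reporting PXR-mediated CYP3A4 expression via luciferase. Treatment: 24 hr with compounds in DMSO at 37 C. Detection: ONE-Glo luminescence.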

The target of assay [7] is Cytochrome P450 2C19 (Homo sapiens) (UniProt P33261). As to the kind of experiment: Cytochrome P450 Family 2 Subfamily C Member 19 (CYP2C19) small molecule antagonists: luciferase reporter qHTS assay (AID 1671197). Also: nearly all actives have a fitted effect of over 65% in size. Also: potency is read from the fitted curve at half-maximal effect. As to activity change, negative = inhibition: series mostly up to about 120 µM. The essentials: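 Inhibition of CYP2C19 was scored from loss of luminescence in a P450-Glo proluciferin substrate assay, NADPH-started and run 1 h at 37C, with ketoconazole as positive control.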
Chain of Cytochrome P450 2C19 (Homo sapiens) (P33261 whole entry, looked up): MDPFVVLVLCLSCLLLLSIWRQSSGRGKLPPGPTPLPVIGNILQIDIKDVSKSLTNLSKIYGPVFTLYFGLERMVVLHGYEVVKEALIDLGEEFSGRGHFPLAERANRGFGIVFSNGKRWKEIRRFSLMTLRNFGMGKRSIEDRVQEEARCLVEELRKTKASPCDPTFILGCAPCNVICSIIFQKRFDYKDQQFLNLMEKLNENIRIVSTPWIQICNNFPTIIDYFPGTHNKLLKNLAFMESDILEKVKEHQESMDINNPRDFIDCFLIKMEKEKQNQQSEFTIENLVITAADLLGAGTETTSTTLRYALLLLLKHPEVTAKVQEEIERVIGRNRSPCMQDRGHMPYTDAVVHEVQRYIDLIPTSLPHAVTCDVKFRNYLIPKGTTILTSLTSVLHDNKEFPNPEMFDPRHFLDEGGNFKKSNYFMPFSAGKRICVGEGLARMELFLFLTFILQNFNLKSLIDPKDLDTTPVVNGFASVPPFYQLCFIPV
On the technique in general: In a reporter assay the amount or activity of a reporter protein is the signal.

Assay [8] has as its target Cytochrome P450 2C9 (Homo sapiens) (UniProt P11712). Put plainly: Cytochrome P450 Family 2 Subfamily C Member 9 (CYP2C9) small molecule antagonists: luciferase reporter qHTS assay (AID 1671198). Also: nearly all actives have a fitted effect of over 50% in size. Also: potency is read from the fitted curve at half-maximal effect. As to activity change, negative = inhibition: series mostly up to about 120 µM. The essentials:
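P450-Glo proluciferin substrate with CYP2C9 enzyme; 10 min RT preincubation, then NADPH regeneration 1 h at 37C; luciferin detection reagent 20 min RT, luminescence in relative luminescence units.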

For assay [9], the target named is Voltage-gated inwardly rectifying potassium channel KCNH2 (Homo sapiens) (UniProt Q12809). Put plainly: Human Ether-a-go-go-Related Gene (hERG) channel small molecule antagonists: fluorescence cell-based qHTS assay (AID 1671200).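 Also: hERG-expressing U2OS cells given a thallium stimulus after FluxOR II dye loading; series mostly up to about 77 µM; nearly all actives have a fitted effect of over 50% in size.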 The essentials:
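hERG-U2OS cells plated overnight at 37 C, loaded with FluxOR II dye 1 h at RT in dark; after 10 min, thallium stimulus added. Fluorescence (480/540 nm) read kinetically for 2 min at 1 s intervals.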
For orientation: The hERG channel carries a current that helps repolarise heart muscle cells.

The target in assay [10] is Cytochrome P450 3A4 (Homo sapiens) (UniProt P08684). As to the kind of experiment: Cytochrome P450 Family 3 Subfamily A Member 4 (CYP3A4) small molecule antagonists: luciferase reporter qHTS assay (AID 1671201). Also: series mostly up to about 120 µM; nearly all actives have a fitted effect of over 50% in size. The essentials:
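P450-Glo CYP3A4 luminescent assay: compounds preincubated 10 min at room temperature with enzyme and proluciferin substrate, NADPH regeneration added, 1 h room-temperature reaction, stopped with luciferin detection reagent; luminescence read after 20 min. Ketoconazole positive control.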

In assay [11] the target is Cytochrome P450 1A2 (Homo sapiens) (UniProt P05177). Put plainly: Cytochrome P450 Family 1 Subfamily A Member 2 (CYP1A2) small molecule antagonists: luciferase reporter qHTS assay (AID 1671199). Also: nearly all actives have a fitted effect of over 50% in size. Also: potency is read from the fitted curve at half-maximal effect. As to activity change, negative = inhibition: series mostly up to about 120 µM. The essentials: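 Read-out is luminescence from luciferin detection reagent (20 min) proportional to CYP1A2 activity; compounds in DMSO preincubated 10 min with enzyme and proluciferin substrate, then NADPH regeneration solution, 1 h, room temperature.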
Chain of Cytochrome P450 1A2 (Homo sapiens) (P05177 whole entry, looked up): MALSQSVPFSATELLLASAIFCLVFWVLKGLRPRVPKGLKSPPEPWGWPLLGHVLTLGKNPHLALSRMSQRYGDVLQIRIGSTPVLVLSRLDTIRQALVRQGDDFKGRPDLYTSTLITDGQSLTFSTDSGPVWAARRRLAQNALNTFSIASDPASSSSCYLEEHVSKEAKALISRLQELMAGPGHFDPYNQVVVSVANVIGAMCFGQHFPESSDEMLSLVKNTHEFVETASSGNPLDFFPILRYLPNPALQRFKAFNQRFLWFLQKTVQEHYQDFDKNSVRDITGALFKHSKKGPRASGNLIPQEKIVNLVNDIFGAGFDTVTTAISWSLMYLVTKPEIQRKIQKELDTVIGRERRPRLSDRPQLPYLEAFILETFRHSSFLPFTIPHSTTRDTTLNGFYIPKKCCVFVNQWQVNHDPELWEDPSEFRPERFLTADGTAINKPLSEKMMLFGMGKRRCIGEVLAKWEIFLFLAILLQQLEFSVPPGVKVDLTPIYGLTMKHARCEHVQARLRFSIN

For assay [12], the target named is Cytochrome P450 2D6 (Homo sapiens) (UniProt P10635). As to the kind of experiment: Cytochrome P450 Family 2 Subfamily D Member 6 (CYP2D6) small molecule antagonists: luciferase reporter qHTS assay (AID 1671196). Also: nearly all actives have a fitted effect of over 50% in size. Also: potency is read from the fitted curve at half-maximal effect. As to activity change, negative = inhibition: series mostly up to about 120 µM. The method, boiled down:
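Chemicals tested for interference with CYP2D6 activity; proluciferin substrate, NADPH regeneration, 1 h at room temperature, luminescent detection.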
% is scaled to controls: 0 for no effect and ±100 for the full control effect.

Chain of Voltage-gated inwardly rectifying potassium channel KCNH2 (Homo sapiens) (Q12809 whole entry, looked up): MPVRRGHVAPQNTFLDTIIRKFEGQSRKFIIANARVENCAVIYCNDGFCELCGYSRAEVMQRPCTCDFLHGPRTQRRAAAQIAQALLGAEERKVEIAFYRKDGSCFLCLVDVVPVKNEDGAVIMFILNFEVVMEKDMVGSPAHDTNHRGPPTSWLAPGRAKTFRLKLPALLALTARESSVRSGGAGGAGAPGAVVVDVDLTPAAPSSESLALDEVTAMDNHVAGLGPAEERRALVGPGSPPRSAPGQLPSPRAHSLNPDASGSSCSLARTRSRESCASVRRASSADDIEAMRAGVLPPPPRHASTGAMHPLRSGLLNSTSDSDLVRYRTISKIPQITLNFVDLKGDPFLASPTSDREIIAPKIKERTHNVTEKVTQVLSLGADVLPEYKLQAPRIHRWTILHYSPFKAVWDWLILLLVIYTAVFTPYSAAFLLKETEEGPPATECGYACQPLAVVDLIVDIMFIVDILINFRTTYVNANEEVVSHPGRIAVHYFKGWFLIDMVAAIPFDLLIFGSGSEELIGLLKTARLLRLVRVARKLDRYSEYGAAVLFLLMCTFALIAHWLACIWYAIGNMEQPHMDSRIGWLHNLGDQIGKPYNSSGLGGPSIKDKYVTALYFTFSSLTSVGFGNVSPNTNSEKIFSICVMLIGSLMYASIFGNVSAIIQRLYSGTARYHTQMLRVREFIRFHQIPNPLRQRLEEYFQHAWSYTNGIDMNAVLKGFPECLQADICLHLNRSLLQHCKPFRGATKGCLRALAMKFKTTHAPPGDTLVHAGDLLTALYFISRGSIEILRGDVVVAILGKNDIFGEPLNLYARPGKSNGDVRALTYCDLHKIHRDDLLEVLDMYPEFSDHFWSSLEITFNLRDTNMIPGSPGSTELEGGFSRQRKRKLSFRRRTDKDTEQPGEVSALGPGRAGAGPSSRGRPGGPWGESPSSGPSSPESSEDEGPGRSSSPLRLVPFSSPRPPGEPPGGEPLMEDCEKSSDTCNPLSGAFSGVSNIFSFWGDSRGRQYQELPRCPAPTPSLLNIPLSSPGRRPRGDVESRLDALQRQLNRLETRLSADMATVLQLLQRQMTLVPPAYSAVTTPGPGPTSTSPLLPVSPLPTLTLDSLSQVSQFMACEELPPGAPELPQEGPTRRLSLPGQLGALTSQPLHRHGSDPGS
Chain of Cytochrome P450 2C9 (Homo sapiens) (P11712 whole entry, looked up): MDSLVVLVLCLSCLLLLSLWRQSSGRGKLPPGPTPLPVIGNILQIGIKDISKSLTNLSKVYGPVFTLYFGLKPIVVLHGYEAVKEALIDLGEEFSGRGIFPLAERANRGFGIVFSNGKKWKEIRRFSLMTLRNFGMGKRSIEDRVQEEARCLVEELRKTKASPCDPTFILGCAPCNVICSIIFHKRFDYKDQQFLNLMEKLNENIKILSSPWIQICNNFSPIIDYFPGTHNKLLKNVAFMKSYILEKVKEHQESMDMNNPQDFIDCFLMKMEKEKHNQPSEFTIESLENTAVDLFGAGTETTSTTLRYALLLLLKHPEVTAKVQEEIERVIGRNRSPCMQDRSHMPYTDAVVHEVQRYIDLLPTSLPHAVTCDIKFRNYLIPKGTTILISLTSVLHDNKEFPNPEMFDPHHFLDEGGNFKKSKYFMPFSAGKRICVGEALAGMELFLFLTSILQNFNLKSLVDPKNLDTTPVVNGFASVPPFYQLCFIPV
Chain of Cytochrome P450 2D6 (Homo sapiens) (P10635 whole entry, looked up): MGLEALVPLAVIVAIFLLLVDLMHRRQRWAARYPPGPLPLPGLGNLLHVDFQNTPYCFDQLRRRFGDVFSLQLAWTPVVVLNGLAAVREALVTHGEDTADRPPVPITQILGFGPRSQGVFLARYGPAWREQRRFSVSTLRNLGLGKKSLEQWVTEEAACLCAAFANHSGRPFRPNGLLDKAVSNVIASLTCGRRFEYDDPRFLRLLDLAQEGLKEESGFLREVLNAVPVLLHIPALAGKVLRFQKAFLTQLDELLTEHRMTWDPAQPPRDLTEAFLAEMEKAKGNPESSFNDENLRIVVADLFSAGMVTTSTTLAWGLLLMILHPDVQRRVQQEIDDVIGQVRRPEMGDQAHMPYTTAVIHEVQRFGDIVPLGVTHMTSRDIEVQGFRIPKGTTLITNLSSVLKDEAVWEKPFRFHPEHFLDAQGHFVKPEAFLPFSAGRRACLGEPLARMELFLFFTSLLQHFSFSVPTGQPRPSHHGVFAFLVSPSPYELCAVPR
Chain of Cytochrome P450 3A4 (Homo sapiens) (P08684 whole entry, looked up): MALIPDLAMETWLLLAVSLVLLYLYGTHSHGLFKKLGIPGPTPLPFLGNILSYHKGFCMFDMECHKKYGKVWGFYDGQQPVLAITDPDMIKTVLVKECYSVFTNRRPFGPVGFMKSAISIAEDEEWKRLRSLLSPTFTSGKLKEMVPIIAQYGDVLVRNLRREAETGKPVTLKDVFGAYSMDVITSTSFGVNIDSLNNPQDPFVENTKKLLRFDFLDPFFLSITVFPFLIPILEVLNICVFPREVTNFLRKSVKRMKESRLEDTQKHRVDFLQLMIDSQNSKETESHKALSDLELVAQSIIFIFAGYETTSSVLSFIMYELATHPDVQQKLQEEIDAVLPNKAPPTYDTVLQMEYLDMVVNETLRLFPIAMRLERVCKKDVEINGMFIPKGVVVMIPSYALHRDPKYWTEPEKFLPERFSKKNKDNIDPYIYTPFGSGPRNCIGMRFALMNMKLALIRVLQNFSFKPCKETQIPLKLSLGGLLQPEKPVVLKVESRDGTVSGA
Chain of Nuclear receptor subfamily 1 group I member 2 (Homo sapiens) (O75469 whole entry, looked up): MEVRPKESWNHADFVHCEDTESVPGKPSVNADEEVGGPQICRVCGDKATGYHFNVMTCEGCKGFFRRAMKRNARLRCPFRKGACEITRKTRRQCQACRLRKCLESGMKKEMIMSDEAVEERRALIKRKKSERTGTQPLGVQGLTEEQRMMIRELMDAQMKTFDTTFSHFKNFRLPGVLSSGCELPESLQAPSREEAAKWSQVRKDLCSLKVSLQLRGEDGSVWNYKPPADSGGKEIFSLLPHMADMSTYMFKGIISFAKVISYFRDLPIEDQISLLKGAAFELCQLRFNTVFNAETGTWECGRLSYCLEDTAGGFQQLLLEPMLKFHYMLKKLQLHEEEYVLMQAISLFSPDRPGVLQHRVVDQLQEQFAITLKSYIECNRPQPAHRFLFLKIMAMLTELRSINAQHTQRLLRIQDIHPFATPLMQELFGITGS

For `O=C(CCCCCCCCC#CI)Oc1ccccc1`, the Potency entry in assay [1], in assay [2], in assay [3], in assay [5], in assay [6] and in assay [7] was “inactive” in each case. Also, the Potency result in [9] and in [10] was “inactive” in each case. Further, the compound was classed as inactive in [4]. Further, the Potency in assay [8] is 17.4 µM (active).

For the compound `CNC(=O)N(c1ccccc1)c1ccccc1`, the Potency entry in assay [1], in assay [2], in [5], in assay [7], in [8] and in assay [10] was “inactive” each time. Also, the Potency was 43.5 µM (active) in [3], 48.8 µM (active) in assay [6] and 40.1 µM (active) in assay [11]. Also, the outcome in [4] was inactive.

Regarding `CCCCCCOC(=O)CCCCCCCC(=O)OCCCCCC`, the Potency entry in assay [1], in [2], in assay [3], in assay [5], in assay [6] and in assay [12] was “inactive” in each case. Besides, the Potency result in [7], in assay [8], in assay [9] and in assay [10] was “inactive” in each case. In addition, in [4], the result was inactive.

For `c1ccc(COCc2ccccc2)cc1`, the Potency result in assay [1], in assay [2], in assay [3], in assay [5], in [6] and in assay [12] was “inactive” throughout. Also, the Potency entry in assay [11] and in assay [10] was “inactive” each time. In assay [4], the result was inactive.

As for `COC(OC)(C(=O)c1ccccc1)c1ccccc1`, the Potency entry in assay [1], in [2], in [3], in assay [5], in assay [11] and in [9] was “inactive” in each case. Besides, in [10], the Potency result was “inactive”. For the same compound, the result in [4] was inactive. The results for the Potency in assay [6], in assay [7] and in [8] were 24.3 µM (active), 10 µM (active) and 20 µM (active), respectively.

With `CN(C(=O)C(Cl)Cl)c1ccc(OC(=O)c2ccco2)cc1`, the Potency result in assay [1], in assay [2], in assay [3], in [5], in assay [6] and in assay [12] was “inactive” each time. The Potency entry in [11], in [9] and in assay [10] was “inactive” in each case. For the same compound, the outcome in [4] was inactive. Further, in assay [8], the Potency is 15.5 µM (active).

Regarding `CC(C)CCCC(=O)O`, the Potency result in [1], in assay [2], in assay [3], in assay [5], in assay [6] and in [7] was “inactive” in each case. The Potency entry in assay [8], in assay [11], in assay [9] and in [10] was “inactive” in each case. Besides, the compound was called inactive in [4].

Regarding `CCCCCCCCCCCC[N+](C)(C)CCCS(=O)(=O)[O-]`, the Potency entry in [1], in [2], in assay [3], in [5], in assay [6] and in [7] was “inactive” each time. Moreover, the Potency result in assay [8], in [11], in assay [9] and in assay [10] was “inactive” in each case. Moreover, in [4], the call was inactive.

For the compound `Cc1ccnc2ccccc12`, the Potency result in [1], in assay [2], in assay [3], in [5], in assay [6] and in assay [7] was “inactive” each time. Also, the Potency result in assay [8], in assay [9] and in assay [10] was “inactive” in each case. For the same compound, the compound was classed as inactive in [4].

Regarding `CCC(C)(O)CCC=C(C)C` (stereo not drawn), the Potency result in assay [1], in assay [2], in assay [3], in [5], in [6] and in assay [12] was “inactive” throughout. Also, the Potency entry in [8], in [11], in [9] and in assay [10] was “inactive” each time. For the same compound, the compound was called inactive in assay [4].

As to `CC(C)c1nnc2ccc(-c3ocnc3-c3cc(F)ccc3F)cn12`, the Potency entry in [1], in [2], in assay [3], in assay [5], in assay [9] and in assay [10] was “inactive” throughout. Also, the compound was called inactive in assay [4]. For the same compound, the Potency was 48.6 µM (active) in [6], 56.4 µM (active) in assay [7], 5.64 µM (active) in [8] and 35.6 µM (active) in assay [11].

`[O]=[Bi]`: the activity change, negative = cytotoxicity is 1.27% [at 8.39 µM] in assay [1], -0.807% [at 8.39 µM] in [3] and -1.33% [at 8.39 µM] in assay [5]. For the same compound, the caspase activation in assay [2] was -1.09% [at 8.39 µM]. Also, the caspase-3/7 activation in assay [4] was -0.359% [at 8.39 µM]. Moreover, the activation in assay [6] is 1.61% [at 8.39 µM]. The activity change, negative = inhibition in assay [7] is -17.2% [at 10.5 µM]; in assay [8], 1.73% [at 10.5 µM]; in [11] it was -11% [at 10.5 µM]; in [9] it was -0.289% [at 6.97 µM]; in assay [10] it was 0.199% [at 10.5 µM].

For the compound `O=C(O)c1cccnc1C(=O)O`, the Potency result in assay [1], in [2], in assay [3], in [5], in assay [6] and in [7] was “inactive” each time. Moreover, the Potency result in [8], in [11], in assay [9] and in [10] was “inactive” in each case. The call in [4] was inactive.

On to `O=S1OCCO1`, for which the Potency entry in assay [1], in assay [2], in [3], in [5], in assay [6] and in [12] was “inactive” each time. Besides, the Potency entry in assay [7], in [8], in assay [9] and in [10] was “inactive” each time. Further, in assay [4], the result was inactive.

With `CC1(C)C(=O)N(Br)C(=O)N1Cl`, the Potency entry in assay [1], in assay [2], in [3], in assay [5], in assay [6] and in [12] was “inactive” in each case. The Potency entry in assay [9] is “inactive”. Also, the compound was called inactive in [4]. Moreover, the Potency was 71 µM (active) in assay [7] and 63.3 µM (active) in assay [8].

As to `CCOC(=O)OCC`, the Potency entry in [1], in assay [2], in [3], in assay [5], in assay [6] and in [7] was “inactive” throughout. Besides, the Potency entry in assay [8] was “inactive”. In addition, the result in assay [4] was inactive. Moreover, the Potency in assay [11] is 41.5 µM (active).

With `COc1ccc(CCC(=O)c2c(O)cc(O[C@@H]3O[C@H](CO)[C@@H](O)[C@H](O)[C@H]3O[C@@H]3O[C@@H](C)[C@H](O)[C@@H](O)[C@H]3O)cc2O)cc1O`, the Potency entry in [1], in assay [2], in assay [3], in [5], in assay [6] and in assay [12] was “inactive” throughout. Besides, the Potency entry in [7] and in [9] was “inactive” in each case. In assay [4], the call was inactive. The Potency in assay [8] is 25.3 µM (active).

Consider `O=C1NCCN1`, for which the Potency result in assay [1], in [2], in assay [3], in assay [5], in [6] and in assay [8] was “inactive” throughout. Besides, the Potency entry in assay [9] and in assay [10] was “inactive” in each case. The call in [4] was inactive. The Potency in [12] was 21.5 µM (active); in [7] it was 34.1 µM (active).

Consider `O=C(O)c1snc(Cl)c1Cl`, for which the Potency result in assay [1], in assay [2], in assay [3], in [5], in assay [6] and in assay [12] was “inactive” in each case. Moreover, the Potency result in [9] and in assay [10] was “inactive” each time. Besides, the compound was classed as inactive in assay [4].

For the compound `COc1ccc([C@@H]2Sc3ccccc3NC(=O)[C@@H]2O)cc1`, the Potency entry in assay [1], in [2], in [3], in assay [5], in assay [6] and in assay [9] was “inactive” throughout. Also, the Potency entry in assay [10] was “inactive”. For the same compound, in [4], the call was inactive. Also, the values for the Potency in [7] and in assay [8] were 21.9 µM (active) and 17.4 µM (active), respectively.

These data come from PubChem BioAssay (Tox21).
